# Source: PubChem BioAssay (NCI)
# This is part of a sample that, as a whole, favours compounds with a hit. Of some 83,000 tested, about 20% had one in any assay.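 Negative percent growth values reflect cell death: -40 means 40% of the cells present at the start died, and -100 means all died.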 Unmarked numbers belong to inactive results. Active and inactive are the calls of the source. How the source made its calls: active means growth percent below 10; inactive means the rest.
# Legend:
# Test in all cases: NCI-60 one-dose screen, 48 h (100 = growth as untreated, 0 = no growth, -100 = all killed)
# Settings in all cases: 10 µM unless noted
# [1] = system: NCI-H23 lung
# [2] = system: NCI-H226 lung
# [3] = system: NCI-H322M lung
# [4] = system: HOP-62 NSCLC
# [5] = system: NCI-H460 lung
# [6] = system: HOP-92 NSCLC
# [7] = system: A549/ATCC NSCLC
# [8] = system: 786-0 renal
# [9] = system: COLO 205 colon
# [10] = system: DU-145 prostate
# [11] = system: K-562 leukemia
# [12] = system: MALME-3M melanoma
# [13] = system: MDA-MB-231 breast
# [14] = system: RXF 393 renal
# [15] = system: SF-268 CNS
# [16] = system: SF-295 CNS
# [17] = system: UACC-257 melanoma
# [18] = system: M14 melanoma
# [19] = system: SF-539 CNS
Compound,growth [1],growth [2],growth [3],growth [4],growth [5],growth [6],growth [7],growth [8],growth [9],growth [10],growth [11],growth [12],growth [13],growth [14],growth [15],growth [16],growth [17],growth [18],growth [19]
CCCCCc1c(C)[nH]c(/C=C2\N=C(c3ccc[nH]3)C=C2Oc2ccc(Cl)cc2)c1C,-46.3% [100 µM] (active),11.9% [100 µM],20.5% [100 µM],-6.67% [100 µM] (active),2.82% [100 µM] (active),-10.7% [100 µM] (active),-51.5% [100 µM] (active),-18.2% [100 µM] (active),-85.5% [100 µM] (active),3.42% [100 µM] (active),0.896% [100 µM] (active),-59.3% [100 µM] (active),-38.7% [100 µM] (active),-2.91% [100 µM] (active),-72.6% [100 µM] (active),-72.9% [100 µM] (active),-25.4% [100 µM] (active),-88.5% [100 µM] (active),–
c1cc[n+](Cc2ccnc3ccccc23)cc1,123%,93.9%,111%,94.1%,106%,47.9%,107%,107%,104%,117%,71.3%,114%,98.9%,90.3%,106%,95.9%,–,101%,89.3%
O=C1/C(=C/c2ccccc2Cl)CCc2ccccc21,102%,106%,101%,106%,104%,90.7%,83.5%,102%,115%,108%,105%,104%,111%,107%,96.7%,65.3%,–,104%,106%
CCCCCc1c(C)[nH]c(/C=C2\N=C(c3ccc[nH]3)C=C2Oc2ccccc2)c1C,-80.2% [100 µM] (active),-38.2% [100 µM] (active),-49.8% [100 µM] (active),-46.4% [100 µM] (active),-38.6% [100 µM] (active),-41.3% [100 µM] (active),-81.6% [100 µM] (active),-76.3% [100 µM] (active),-53.9% [100 µM] (active),-68.1% [100 µM] (active),-43.8% [100 µM] (active),-44.7% [100 µM] (active),-94.1% [100 µM] (active),-57.2% [100 µM] (active),-60.8% [100 µM] (active),-57.7% [100 µM] (active),-66.9% [100 µM] (active),-96.7% [100 µM] (active),–
CC[C@@H](C)/C=C(C)/C=C/C(O)=C1\C(=O)N[C@@H](Cc2ccc(OC(=O)[C@@](OC)(c3ccccc3)C(F)(F)F)cc2)C1=O,99.2%,104%,91%,110%,79.8%,41.5%,97.2%,90.8%,118%,73.2%,9.3% (active),–,89.5%,109%,61.9%,74.2%,94%,97%,114%
COc1cccc(-c2nc3cc(NC(=O)c4ccc(Cl)c(C#N)c4)ccc3o2)c1,-18.8% (active),76.1%,-13.2% (active),70.2%,-21.4% (active),26.5%,-26.7% (active),-92.1% (active),28.9%,8.18% (active),8.47% (active),-56.5% (active),8.99% (active),–,-5.11% (active),25.3%,4.33% (active),-82.7% (active),-70.7% (active)
CN(C)CCCNc1nn2c(=O)c3ccccc3nc2c2ccccc12,54.1%,53.4%,61.9%,47.5%,19.9%,23.3%,24%,59%,37.1%,81.4%,41%,66.4%,77.1%,–,61%,47.9%,–,89.2%,41.2%
O=C1N=C(N2CCOCC2)S/C1=C\c1cn(-c2ccccc2)nc1-c1ccccc1,95.2%,78.8%,73.3%,68.5%,67.3%,94.6%,94.8%,25.6%,122%,69.9%,92.9%,–,52.7%,51.8%,74.8%,48.4%,81.9%,83.5%,28.4%
Cn1c(=O)c2[nH]c(=S)n(Cc3ccccc3)c2n(C)c1=O,93.1%,104%,118%,70%,110%,91.8%,95.2%,102%,109%,105%,84.6%,–,101%,120%,95.8%,118%,90.4%,99.7%,93.8%
O=C(/C=C/c1c(-c2ccccc2)[nH]c2ccccc12)S(=O)(=O)c1ccccc1,73%,69.1%,93%,69.3%,43.8%,47.8%,25.7%,74.4%,80.6%,76%,9.37% (active),88.2%,63.3%,–,89.5%,63.5%,–,51.7%,89.5%
Cc1sc2nc3c4ccccc4c(NCCCN(C)C)nn3c(=O)c2c1C,60.9%,42.8%,83.1%,61.7%,23.6%,29%,15%,55.7%,-57.4% (active),41.5%,-73.8% (active),-42.2% (active),-23.6% (active),–,66.7%,65.6%,–,-95.6% (active),29%
CCOC(CNCc1cc(C)c2[nH]c3ccccc3c2c1C)OCC,82.2%,70%,83.2%,98.1%,89.1%,64.1%,81%,65%,-25.4% (active),109%,34.3%,–,63%,73.2%,86.2%,60.2%,76%,64.9%,83.7%
CCN(CC)CCOCC[C@H]1CC[C@H]2[C@@H]3[C@H](C)Cc4cc(OS(N)(=O)=O)ccc4[C@H]3CC[C@]12C,-87.4% (active),-61.9% (active),-24.9% (active),-96.7% (active),-85.2% (active),-88.2% (active),-90.2% (active),-99.6% (active),-78.5% (active),-58.6% (active),-63.8% (active),-67.5% (active),-67.3% (active),–,-80.2% (active),-65% (active),–,-97.1% (active),-96.1% (active)
COc1ccc(C2CC(c3ccc4c(c3)OCO4)=NN2C=O)cc1 (configuration not stated),100%,87.6%,107%,102%,102%,89.2%,95.8%,89.5%,115%,107%,90.3%,–,84.2%,100%,108%,113%,110%,102%,98.8%
NS(=O)(=O)c1ccc(N2CC(c3nc4ccccc4[nH]3)CC2=O)cc1 (configuration not stated),90.3%,97.1%,88.9%,85.4%,100%,100%,99.5%,102%,101%,109%,97.2%,92.9%,85.4%,–,96.1%,99.9%,109%,96.9%,96.6%
c1ccc(-c2oc(-c3ccccc3)c3ccccc23)cc1,99.2%,104%,118%,98.2%,102%,78.7%,99%,101%,105%,90.3%,86.5%,–,91%,116%,102%,102%,108%,110%,104%
CCOC(=O)Nc1ccc2c3c(cccc13)-c1ccccc1-2,42.8%,63.1%,50.6%,45.1%,19.2%,81.6%,47%,44.1%,24.3%,66.1%,15.6%,–,35%,57.9%,52.3%,27.2%,59.4%,6.41% (active),21.9%
